Compounds with a hit are over-represented: about 4.1% of the library has one in this group of screens.
M18AAP inhibitor: PfM18AAP inhibitors, malaria aminopeptidase, primary screen, biochemical, QFRET, recombinant enzyme; M18 aspartyl aminopeptidase (Plasmodium falciparum 3D7); H-Glu-NHMec fluorogenic cleavage; inhibition, % at 7.35 µM; 1.2% of 290,000 active;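 active means inhibition above the campaign mean inhibition over all tested compounds plus 3 SD, cut at about 28% in these data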;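 further: 0% = plate median of test compound wells and 100% = 2 mM ZnCl2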
PolyA inh: polyadenylation inhibitors in yeast reporter cells, primary screen, luminescence, S. cerevisiae | AID 1875, 2009 | S. cerevisiae SKY197-pL101 polyadenylation reporter, beta-gal luminescence; efflux-impaired pdr1/pdr3 knockout yeast; score 100 = 6 SD above DMSO | 0.02% of 300,000 active | activity score, % at 12 µM;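 active means lowest replicate activity score at least 50, where 100 means six control SD above control mean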;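 further: yeast exposed to compound for 9 h at 30 °C; higher score means more reporter readthrough which indicates perturbed polyadenylation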
IDE inh: human IDE inhibitors in live cells, primary screen, fluorescence polarization, HEK cells, FAbetaB substrate. Insulin-degrading enzyme (Homo sapiens), P14735. FAbetaB cleavage. inhibition, % at 5.59 µM. 0.41% of 320,000 active;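 active means percent inhibition above the average of all tested compounds plus 3 SD, set per screening campaign, cut at about 16% in these data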;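 further: IDE supplied by intact live HEK cells; FP after avidin binding of uncleaved biotin substrate so inhibition keeps polarization high; 0% = DMSO wells and 100% = 60 µM reference IDE inhibitor Ii1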
CaV13 ICDI inh: Primary screen for inhibitors of IQ motif and Ca2+-dependent inactivation inhibitor domain binding in CACNA1D, Förster resonance energy transfer in living cells, …. inhibition, % at 12.3 µM. HEK cells, CFP/YFP FRET ICDI-IQ, plate reader, 10 min; percent FRET-ratio fall versus neutral wells. 0.098% of 340,000 active;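 active means mean replicate inhibition of at least 30% and at least 1% of replicates passing that level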;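 further: 0% = median of the neutral control wells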
IDE act: human IDE activators in live cells, primary screen, fluorescence polarization, HEK cells, FAbeta-B substrate; AID 493087, 2011; 0.073% of 340,000 active; FAbeta-B cleavage; 0% vehicle, 100% cell-free pure enzyme wells; Insulin-degrading enzyme (Homo sapiens), P14735; activation, % at 5.96 µM;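 active means activation above the mean of all tested compounds plus 3 SD, set per screening campaign, cut at about 17% in these data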
ALR H2O2 inh: inhibitors of human ALR sulfhydryl oxidase, primary screen, biochemical, H2O2 detection, HRP-luminol luminescence, single point; purified ALR, DTT oxidation; inhibition, % (test concentration not listed); 3.8% of 290,000 active; AID 485317, 2010;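 active means mean replicate inhibition above about 79%, with every replicate also reaching it, limit read from the data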
Target sequence (P55789 whole entry, looked up): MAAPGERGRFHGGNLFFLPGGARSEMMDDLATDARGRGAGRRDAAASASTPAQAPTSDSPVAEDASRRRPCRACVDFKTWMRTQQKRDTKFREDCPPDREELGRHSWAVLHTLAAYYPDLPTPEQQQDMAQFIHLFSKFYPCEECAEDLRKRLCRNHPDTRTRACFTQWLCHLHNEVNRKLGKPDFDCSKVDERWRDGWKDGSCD
Numbers without * were called inactive; · = no result given.

SMILES	M18AAP inhibitor	PolyA inh	IDE inh	CaV13 ICDI inh	IDE act	ALR H2O2 inh
CCn1c(C)c(C)c2cc(C(=O)N3CCc4ccccc4C3)ccc21	5	-9	-5	-2	4	-6
Cc1ccc2[nH]c3c(Cl)ncnc3c2c1	-8	-61	3	-5	·	62
NC(=O)c1ccc(NC(=O)CSC2=Nc3ccccc3C3CC=NN23)cc1 (stereo unspecified)	1	-8	1	·	0	99*
O=C(C1=COCCO1)N1CCN(C(c2ccccc2)c2ccccc2)CC1	-3	-8	9	-4	3	3
Cc1nn(Cc2ccc(Cl)cc2)c(C)c1NC(=O)CSc1nc2c(c(C(F)(F)F)n1)CCc1ccccc1-2	8	-4	0	-9	6	98*
CC1(C)CC(=O)C(C(N)=NC(=O)c2ccccc2)=C(O)C1	-14	2	-5	-2	-4	2
CCOc1ccc(CNc2ccc3c(c2)ncn3C)cc1	27	-1	1	-4	-1	82*
COc1ccc(/C=N/c2oc(-c3ccccc3)cc2C#N)cc1	11	-1	2	0	-1	97*
Cc1ccc(-c2csc(NC(=O)CN3CC(C)OC(C)C3)n2)cc1 (stereo unspecified)	0	2	2	-5	4	98*
CCCNC(=O)CSc1nc2[nH]ncc2c(=O)[nH]1	14	7	2	-5	2	2
COc1ccc(/C=C/C(=O)ONC2=NCCCCC2)cc1OC	1	5	-1	1	2	-9
CN(C)c1ccc(NC(=O)c2cccc(N3C(=O)CCC3=O)c2)cc1	7	1	-4	·	3	99*
C/C(=N\NC(=O)Cc1c(C)[nH][nH]c1=O)c1ccc(Cl)c(Cl)c1	-4	3	7	6	1	18
O=C(Nc1ccccc1)c1sc(Cl)nc1-c1ccccc1	1	-21	3	-3	1	94*
CN(C)c1ccc(/C=N/NC(=O)c2ccnn2C)cc1	-10	0	1	-20	0	99*
Brc1csc(C=Nc2ccc3c(c2)OCCOCCOCCOCCO3)c1	9	-15	3	-3	2	100*
CCCCCCc1cc2cc(-c3nnc(-c4ccccc4OC)o3)c(=O)oc2cc1O	4	9	48*	7	5	-1
O=C(CSc1nc2c(oc3ccccc32)c(=O)n1CC1CCCO1)NCc1ccc(F)cc1 (stereo unspecified)	·	-3	·	-6	3	·
CN(C)CCNC(=O)Nc1ccc(Cl)c(Cl)c1	-2	5	4	-5	-5	0
Cn1nnnc1SCc1ccc(C(=O)Nc2nccs2)cc1	3	11	6	-9	-5	99*
CCOC(=O)c1c(-c2ccc(C)cc2)csc1NC(=O)C1CC=CCC1C(=O)O (stereo unspecified)	13	1	1	-1	0	13
COc1ccc(S(=O)(=O)NC2(C(F)(F)F)NC(=O)N(CCc3ccccc3)C2=O)cc1 (stereo unspecified)	3	2	-5	-5	5	-2
COC(=O)CC1C(=O)NCCN1C(=O)c1ccccc1 (stereo unspecified)	1	-2	-2	-4	4	6
O=C(NNC(=O)C1CC1)c1cc(Br)c(Br)s1	·	·	7	-3	-3	-4
COc1c(-c2ccc(O)cc2)oc2cc(O)cc(O)c2c1=O	·	·	-2	·	5	98*
CCCOc1ccc(C2NC(=S)NC(c3ccccc3)=C2C(=O)Nc2ccc(C)cc2)cc1OC (stereo unspecified)	-8	7	-1	-6	5	1
Cc1noc(C)c1-c1ccc(C(=O)NCCc2ccccc2)c2occc12	·	·	·	40*	·	·
O=S1(=O)CC=C(CSC(=S)NC2CCS(=O)(=O)C2)C1 (stereo unspecified)	-6	·	1	-2	0	99*
O=C(NN=Cc1ccc(O)cc1)c1ccccc1NS(=O)(=O)c1cccs1	·	·	3	-4	2	99*
O=C(NCCN1CCN(c2ccccc2)CC1)c1cccc(Cl)c1	6	-13	2	-19	-4	98*

Screening data as filed in PubChem.
